# Results from the supplement of paper PMC9694430.
# Tested on: LOC_OS02G07810-cb001
# Assay: thermal shift delta Tm vs DMSO control; higher = stronger stabilization (binding)
# Settings: 12.5 µM; protein concentration 2 µM
# In short: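 The melting temperature shift given here is a triplicate mean, measured against protein that received only DMSO. Melting temperatures came from Boltzmann fits of differential scanning fluorimetry data on E. coli-expressed, purified rice kinase domain constructs. Each 19.5 μl well contained 2 μM kinase, 100 mM potassium phosphate pH 7.5, 150 mM NaCl, 10% glycerol, 5 × SYPRO Orange and compound in DMSO. Plates were scanned from 25°C to 95°C at 0.05°C/s.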
row,SMILES,thermal shift delta Tm
1,Oc1c2ccccc2c2c3c(cccc13)N=N2,1.65 °C
2,CSc1cccc(Nc2ncc3cc(-c4c(Cl)cccc4Cl)c(=O)n(C)c3n2)c1,0.11 °C
3,COc1cc(Nc2ncc(F)c(Nc3ccc4c(n3)NC(=O)C(C)(C)O4)n2)cc(OC)c1OC [R406 (free base)],2.03 °C
4,Cc1cn(-c2cc(NC(=O)c3ccc(C)c(Nc4nccc(-c5cnccn5)n4)c3)cc(C(F)(F)F)c2)cn1 [Radotinib],1.04 °C
5,CN1CCN(Cc2ccc(-c3cnc4[nH]cc(-c5ccc6[nH]ccc6c5)c4c3)cc2)CC1,1.34 °C
6,CONC(=O)c1ccccc1Nc1cc(Nc2cc(C)nn2C(C)C)ncc1Cl,-0.17 °C
7,CNC(=O)c1cc(Oc2ccc(NC(=O)Nc3ccc(Cl)c(C(F)(F)F)c3)c(F)c2)ccn1 [Regorafenib (BAY 73-4506)],0.73 °C
8,c1cc(-c2cnn3cc(-c4ccc(OCCN5CCCCC5)cc4)cnc23)ccn1 [Dorsomorphin 2HCl],0.33 °C
9,CCCCCCCCCC(=O)CC(O)S(=O)(=O)O (configuration not stated) [Sodium Houttuyfonate],0.29 °C
10,CC(C)[C@H](CO)Nc1nc(Nc2cccc(Cl)c2)c2ncn(C(C)C)c2n1 [Purvalanol A],0.09 °C
11,COc1ccc(Cl)c(Nc2nc3ccccc3nc2NS(=O)(=O)c2cccc(NC(=O)C(C)(C)N)c2)c1 [Pilaralisib (XL147)],1.84 °C
12,CC(C)Oc1ccc(-c2nn([C@@H](C)c3oc4ccc(F)cc4c(=O)c3-c3cccc(F)c3)c3ncnc(N)c23)cc1F,-0.1 °C
13,O=C(/C=C/c1ccc2ccccc2n1)c1ccncc1,0.02 °C
14,CC(C)(O)CC(=O)NCCn1ccc2ncnc(Nc3ccc(Oc4cccc(C(F)(F)F)c4)c(Cl)c3)c21,1.53 °C
15,CCOC(=O)c1cnc2ccc(-c3cncc(NS(=O)(=O)c4ccccc4)c3)cn12,1.1 °C
16,N#Cc1c(NC(=O)c2cccc3ccccc23)sc2c1CCCC2 [JNK Inhibitor IX],0.12 °C
17,CN(C)Cc1cccc(N=C(c2ccccc2)c2c(O)[nH]c3cc(C(=O)N(C)C)ccc23)c1,1.05 °C
18,O=c1c(-c2ccc(O)cc2)coc2cc(O)cc(O)c12 [Genistein],0.97 °C
19,CCn1c2ccccc2c2cc(Nc3ccnc(NCCCN4CCOCC4)n3)ccc21,0.54 °C

row,SMILES,thermal shift delta Tm
1,N#CC(=C(/N)Sc1ccccc1N)/C(C#N)=C(\N)Sc1ccccc1N,1.33 °C
2,CCN(CC)CCCC(C)Nc1nc(C)cc(Nc2ccc3nc(C)cc(N)c3c2)n1 (configuration not stated),-0.06 °C
3,c1cn2cc(-c3ccc4cn[nH]c4c3)nc(Nc3ccc(N4CCOCC4)cc3)c2n1 [Entospletinib (GS-9973)],-0.11 °C
4,C[C@H]1CNC(=O)c2cnn3ccc(nc23)N[C@H](C)c2cc(F)ccc2O1,-0.67 °C
5,CC(C)c1cnn2c(NCc3ccccc3)cc(NCCCCCCN)nc12,0.44 °C
6,C=CC(=O)Nc1cccc(Nc2nc(Nc3ccc(NC4CN(CCF)C4)cc3OC)ncc2C(F)(F)F)c1,0.93 °C
7,CNC(=O)CN1CCC(Oc2cc3c(Nc4cccc(Cl)c4F)ncnc3cc2OC)CC1 [Sapitinib (AZD8931)],0.32 °C
8,"C=CC(=O)Nc1cccc(Nc2nc(Nc3ccc(N4CCN(C(C)=O)CC4)cc3OC)ncc2C(F)(F)F)c1 [Rociletinib (CO-1686, AVL-301)]",1 °C
9,O=C(c1ccc(/C=C/c2n[nH]c3ccccc23)cc1)N1CCNCC1,0.73 °C
10,Cc1ccc(NC(=O)c2ccc(CN3CCN(C)CC3)cc2)cc1Nc1nc(-c2cccnc2)cs1 [Masitinib (AB1010)],0.34 °C
11,N#Cc1c(O)c2c(-c3ccc(-c4ccccc4O)cc3)csc2[nH]c1=O,1.91 °C
12,CN1CC[C@H](c2c(O)cc(O)c3c(=O)cc(-c4ccccc4Cl)oc23)[C@H](O)C1 [Flavopiridol (Alvocidib)],0.63 °C
13,Cc1cnc(Nc2ccc(OCCN3CCCC3)cc2)nc1Nc1cccc(S(=O)(=O)NC(C)(C)C)c1,0.5 °C
14,C[C@@H](Oc1ccc2[nH]nc(/C=C/c3cnn(CCO)c3)c2c1)c1c(Cl)cncc1Cl,0.37 °C
15,Nc1cccc(-c2cc3c(Oc4cccc(O)c4)ncnc3[nH]2)c1,1.59 °C
16,CN1CCC(COc2cnc(-c3cccc(Cn4nc(-c5cccc(C#N)c5)ccc4=O)c3)nc2)CC1,0.34 °C
17,"C[C@H](Nc1ncnc2nc[nH]c12)c1cc2cccc(Cl)c2c(=O)n1-c1ccccc1 [Duvelisib (IPI-145, INK1197)]",0.73 °C
18,CCCCNc1ncc(C(=O)NCc2ccc(-n3ccnc3)cc2)c(NC2CCC(O)CC2)n1 (configuration not stated),0.76 °C
